Assay outcomes: PubChem, several laboratories
Only some compounds are listed: those with a hit (about 0.93% of all), similar ones and a draw of the others.
Jurkat NFkB inh: inhibitors of the PMA/ionomycin-induced NF-kB reporter in Jurkat cells | PMA/ionomycin-induced NF-kB luciferase reporter, luminescence | inhibition, % at 4 µM | 330,000 compounds, 0.53% hits | AID 435003; in the data active means inhibition above about 50%
HIF act: HIF pathway transcriptional activation; AID 1910; activation, % at 7.5 µM (by protocol); U2OS HRE-luciferase reporter, luminescence; normalized: DMSO 0%, desferrioxamine 100%; 300,000 compounds, 0.32% hits;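 active means mean activation of at least 10% of the iron chelator positive control signal, with at least half of replicates also reaching 10%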
F508del corr: CFTR F508del correction in bronchial cells; AID 720511; 350,000 compounds, 0.36% hits; CFBE cells, YFP halide quenching; stimulated with forskolin plus potentiator P3; % fluorescence drop versus neutral controls; activity (quench increase), % at 7.58 µM;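 active means mean added fluorescence quench of at least 8% versus neutral control, with both replicates also reaching 8%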;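 further: cells transiently co-express mutant CFTR-F508del with the halide-sensitive YFP; corrector assay measuring rescue of mutant channel to the surface after 24 h compound exposure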
697 NFkB inh: lowers PMA/ionomycin-induced NF-kB signal in 697 B cells | 330,000 compounds, 0.33% hits | inhibition, % at 4 µM | AID 435022 | 697 B-cell NF-kB luciferase reporter, 16 h; in the data active means inhibition above about 35%
* hit, by the source's call; . = not tested or not shown.

SMILES | Jurkat NFkB inh | HIF act | F508del corr | 697 NFkB inh
COc1ccccc1C#Cc1ccc2c(c1)O[C@H](CN(C)Cc1cccnc1)[C@H](C)CN([C@@H](C)CO)S2(=O)=O | . | . | 8.2* | .
COc1ccc(S(=O)(=O)N2CC[C@@H]3[C@@H](CO)Nc4ccc(-c5cccc(C#N)c5)cc4[C@@H]32)cc1 | . | . | 12.6* | .
Cc1onc(-c2ccccc2Cl)c1C(=O)NCc1cccnc1 | -9.4 | -0.1 | . | -0.6
COC(=O)C1C(=O)N2CCCSC2=C(C#N)C1c1cccs1 (stereo not drawn) | 8.8 | 35.1* | . | 22.5
C/C=C/c1ccc([C@@H]2[C@@H](CO)N(C(C)=O)[C@@H]2CNC(=O)CC2CC2)cc1 | . | . | 0.8 | .
CN(C)CCCN(C(=O)c1cc2ccccc2oc1=O)c1nc2ccc(F)cc2s1 | -8.1 | 1.1 | . | -64.7
COCCNC(=O)C[C@@H]1CC[C@H]2[C@@H](COC[C@@H](O)CN2S(=O)(=O)c2ccccc2C)O1 | . | . | 1.4 | .
CN(C)C(=O)C[C@@H]1CC[C@@H]2[C@H](COC[C@H](O)CN2CC2CC2)O1 | . | . | 2.3 | .
C(=N\Nc1nc2ccccc2[nH]1)/c1cccc2cccnc12 | -51.1 | 271.2* | -3.3 | -88.5
COc1cccc(/C=N/Nc2ccc([N+](=O)[O-])cn2)c1O | -3.8 | 49.9* | . | -94.4
N#Cc1cccc(NC(=O)c2nc(-c3ccccc3)n(-c3ccccc3)n2)c1 | -7.8 | -1.2 | . | 14.8
CC(=O)NC(c1ccc(C)cc1)c1cc(Cl)c2cccnc2c1O (stereo not drawn) | 4.3 | 9.8* | 4.1 | -24.1
COc1ccc(S(=O)(=O)N[C@H]2C=C[C@@H](CC(=O)N3CCC(Cc4ccccc4)CC3)O[C@H]2CO)cc1 | . | . | 0.4 | .
CO[C@H]1CN(C)C(=O)c2ccc(NC(=O)Nc3cc(F)ccc3F)cc2OC[C@H](C)N(C(=O)c2ccccn2)C[C@@H]1C | . | . | -1.6 | .
O=C(C1CCCC1)N1CC(=O)N2[C@H](CO)[C@@H](c3ccc(Br)cc3)[C@@H]2C1 | . | . | 0.6 | .
COc1cccc2c1C(=O)c1c(O)c3c(c(O)c1C2=O)C[C@@](O)(C(=O)CO)C[C@@H]3OC1CC(N)C(O)C(C)O1 (stereo partly drawn) | . | . | 13.8* | .
C[C@@H]1CN([C@H](C)CO)C(=O)c2cccc(NC(=O)Nc3ccccc3)c2O[C@@H]1CN(C)Cc1ccccc1 | . | . | 0.9 | .
COc1ccc(O)c(/C=N/NC(=O)c2ccc(CSc3nc(C)cc(C)n3)cc2)c1 | 26.8 | 29.0* | . | -30.1
O=C(CN(C1CCCCC1)S(=O)(=O)c1ccc(F)cc1)NCC1CCCO1 (stereo not drawn) | . | . | 20.6* | .
COCOc1cccc(CN2CCC2(C)C(=O)Nc2ccc(C)c(O)c2)c1 (stereo not drawn) | . | . | 8.8* | .
CC(=O)c1c(C)[nH]c(C(=O)OCC(=O)NCCc2ccc(Cl)cc2)c1C | -3.2 | -0.1 | . | -24.0
COc1c(CC=C(C)C)c(O)cc2oc(=O)c3c4ccc(O)cc4oc3c12 | -24.7 | 1.7 | . | -8.1
O=C(Cc1ccc(Cl)cc1)OCC(=O)c1ccc[nH]1 | 12.5 | . | 23.4* | 16.1
CC1CCN(C(=O)c2ccc(S(=O)(=O)N3CCCC3)cc2)CC1 | 10.0 | . | 9.3* | 23.1
COc1ccc(CCNc2nc(C)nc3c2oc2ccccc23)cc1OC | -3.5 | -0.1 | . | -32.0
SMILES | Jurkat NFkB inh | HIF act | F508del corr | 697 NFkB inh
Cc1ccc(C(=O)NNC(=O)c2ccc(S(=O)(=O)N3CCCCC3)cc2)cc1 | 4.7 | . | 9.8* | 9.2
CCN(C(=O)COC(=O)/C=C/c1c(C)nn(-c2ccccc2)c1C)c1c(N)n(Cc2ccccc2)c(=O)[nH]c1=O | . | . | 10.1* | .
Cc1cc2oc(C(=O)NCCc3ccc(S(N)(=O)=O)cc3)c(C)c2cc1C | -15.0 | -1.0 | 11.7* | 12.2
CC(C)(C)C(=O)Nc1ccc(S(=O)(=O)NC2=NCCCCC2)cc1 | 1.9 | . | 15.5* | 3.0
COc1cccc(-c2ccc3n(c2=O)C[C@H]2[C@H](CO)[C@@H](C(=O)N(C)C)N(C(=O)C4CCC4)[C@@H]32)c1 | . | . | -0.2 | .
Fc1ccccc1NC(=S)Nc1ccc(Br)cc1 | 0.0 | 80.5* | . | -34.9
COc1ccc2c3c([nH]c2c1)[C@@H](CO)N(S(C)(=O)=O)CC31CCN(Cc2cccc(F)c2)CC1 | . | . | 5.2 | .
Oc1ccc(N=Nc2ccc3c(c2)OCCO3)c2ncccc12 | 27.5 | 1.1 | 0.1 | -152.8
C[C@H](CO)N1C[C@H](C)[C@H](CN(C)C(=O)Nc2ccc3c(c2)OCO3)Oc2ccc(NC(=O)Cn3cnnn3)cc2CC1=O | . | . | -1.1 | .
CC(C)CN1C(=O)[C@@]2(c3ccc([N+](=O)[O-])cc3)CC(=O)N(CC3C4CC5CC(C4)CC3C5)[C@@H]2c2ccc(CO)cc21 (stereo partly drawn) | . | . | 1.5 | .
COc1ccc(-c2ccc3c(c2)[C@@H]2[C@@H](CCN2S(=O)(=O)c2ccc(OC)cc2)[C@H](CO)N3)cc1 | . | . | 4.3 | .
O=C(C[C@@H]1C=C[C@H](NC(=O)Nc2ccccc2)[C@@H](CO)O1)NCc1cccc(F)c1 | . | . | 2.3 | .
COc1ccc(C(=O)OCc2nc(N)nc(Nc3ccccc3C)n2)cc1OC | -2.2 | 0.1 | 8.4* | -2.8
Clc1cccc(-c2nc(-c3ccccn3)no2)c1 | -14.2 | -3.9 | . | -112.2
O=C(Nc1ccc2nc3ccccc3nc2c1)c1ccccc1 | . | 1.1 | . | .
CCn1c(=O)c2cc(C(=O)N3CCOCC3)sc2c2ccccc21 | 0.4 | 0.0 | -1.3 | 4.0
CC1=C(C#N)C(=O)NC(C)(C)C1 | 12.2 | 0.2 | . | 13.8
O=C(C[C@H]1C[C@@H]2c3cc(NS(=O)(=O)c4ccc(F)cc4)ccc3O[C@@H]2[C@@H](CO)O1)NCc1ccc(-c2ccccc2)cc1 | . | . | -0.7 | .
O=C(Cc1ccc(Br)cc1)NCc1ccccc1 | 35.4 | -2.4 | 20.5* | -70.0
COC(=O)c1cn[nH]c1NC(=S)Nc1ccccc1C | 7.6 | 1.9 | 1.9 | -53.5
Cc1sc2ncnc(N3CCCCC3)c2c1C | -14.4 | 0.0 | -2.2 | -29.7
CCSc1nnc(-c2ccc(OC)cc2)o1 | -74.3 | 1.3 | . | -98.0
O=C(Nc1cccc(F)c1)N[C@@H]1CC[C@H](CCNS(=O)(=O)c2cccc(Cl)c2)O[C@H]1CO | . | . | 0.1 | .
CCNC(=O)C1(C)CCN(C(=O)c2cc(F)ccc2C)C1 (stereo not drawn) | . | . | 16.3* | .
O=S(=O)(Nc1cc(Sc2cccc3cccnc23)c(O)c2ccccc12)c1ccccc1 | . | 1.1 | 25.9* | .
C/C(=N\Nc1ncnc2sc(C)c(C)c12)c1ccccn1 | 49.8 | 95.8* | 21.4* | 9.5
COc1cccc(/C=N/NC(=O)C(c2ccncc2)N2CCOCC2)c1 (stereo not drawn) | 8.6 | -0.1 | -0.4 | 4.3
